Assay results published in PubChem BioAssay (EPA / NIEHS).
Some compounds were tested as several samples or in several runs, with calls that do not always agree. Calls of active or inactive are those of the source. The calls were made as follows: active = hit-call score of the fitted dose curve at least 0.9, where 1 is the maximum; inactive = score below 0.9.

Read-out: Macrophage Inflammatory Protein-1 Alpha (MIP1a), CCL3 (gene 6348)
Assay: BSK_IMphg_MIP1a: BioMAP Diversity Plus: IMphg Assay for Macrophage Inflammatory Protein-1 Alpha (MIP1a) Biomarker Activity (AID 2284255)
Conditions: primary human endothelial cells with macrophages
Experimental: BSK_IMphg is a cell-based, multiplexed-readout assay that uses venular endothelial cells and macrophages, a human vascular primary cell, with measurements taken at 24 hours after chemical dosing in a microplate: 96-well plate.BSK_IMphg_MIP1a is an assay component measured in the BSK_IMphg assay. It measures MIP-1a antibody related to regulation of gene expression using ELISA technology.Data from the assay component BSK_IMphg_MIP1a was analyzed at the endpoint, BSK_IMphg_MIP1a, in the positive analysis fitting direction relative to DMSO as the negative control and baseline of activity. Using a type of binding reporter, gain or loss-of-signal activity can be used to understand protein changes. To generalize the intended target to other relatable targets, this assay endpoint is annotated to the 'cytokine' intended target family, where the subfamily is 'inflammatory factor'.
The levels of cell surface (or secreted, indicated by the prefix "s") biomarker endpoints were measured by ELISA. Overt cytotoxicity to cells in confluent adherent cultures (all systems other than the BT system) was assessed by measuring total protein levels using sulforhodamine B (SRB) staining in parallel cultures at the time of biomarker measurements, indicated as SRB endpoints. For proliferation assays for adherent cell types, individual cell types are cultured at sub-confluence and relative cell numbers quantified by SRB staining at time points optimized for each system (48 h: 3C and CASM3C systems; 72 h: BT and HDF3CGF systems; 96 h: SAg system). SRB was performed by staining cells with 0.1% SRB after fixation with 10% TCA and reading wells at 560 nm.Viability and proliferation of PBMC (T cells) was quantified by Alamar Blue reduction for the SAg and BT systems. For PBMC viability (referred to as PBMC Cytotoxicity within the assay endpoint names), cells were plated (75,000/well in a 96-well plate) and then chemical samples added for 1 h before addition of activators, SEB and TSST-1 (20 ng/mL final concentration each). Cells were incubated for 90 h. Then, Alamar Blue (20 uL/well) (Invitrogen, Cat DAL1100) was added for 6 h, and the plates were read with a fluorescence microplate reader at 546/580 nm (excitation/emission). For PBMC proliferation, cells were plated and activated as above but incubated for only 16 h prior to addition of Alamar Blue. Plates were read after 6 h.

Row | SMILES | outcome | AC50
1 | FC(F)(F)C(F)(F)C(F)(F)C(F)(F)C(F)(F)C(F)(F)C(F)(F)I | inactive | –
2 | O=S(=O)(OCC(F)F)C(F)(F)F | inactive | –
3 | FC(F)(F)C(F)(F)C(F)(F)C(F)(F)C(F)(F)C(F)(F)C(F)(F)C(F)(F)CCS | inactive | –
4 | CC(C)(C)C(=O)CC(=O)C(F)(F)C(F)(F)C(F)(F)F | inactive | 44.2 µM (active)
5 | OCC(F)(F)C(F)(F)C(F)(F)C(F)(F)C(F)(F)C(F)F | inactive | –
6 | CCCCCCCCC(F)(F)C(F)(F)C(F)(F)C(F)(F)C(F)(F)C(F)(F)F | inactive | –
7 | OCCCC(F)(F)C(F)(F)C(F)(F)C(F)(F)C(F)(F)C(F)(F)C(F)(F)F | inactive | 37.5 µM (active)
8 | NC(=O)C(F)(F)C(F)(F)C(F)(F)C(F)(F)F | inactive | –
9 | OCC(F)(F)C(F)(F)C(F)(F)F | inactive | –
10 | O=C(O)C=C(C(F)(F)F)C(F)(F)F | inactive | –
11 | C=C(C)C(=O)OCC(F)(F)C(F)(F)C(F)(F)C(F)(F)C(F)(F)C(F)(F)C(F)(F)F | inactive | –
12 | O=C(CC(=O)C(F)(F)C(F)(F)F)C(F)(F)F | inactive | –
13 | O=S(=O)(OCCOC(F)(F)F)C(F)(F)F | inactive | –
14 | O=C(O)C(F)(F)C(F)(F)C(F)(F)C(F)(F)C(F)(F)C(F)(F)C(F)(F)C(F)(F)Cl | inactive | 37.3 µM (active)
15 | N=C(N)C(F)(F)C(F)(F)C(F)(F)C(F)(F)C(F)(F)C(F)(F)C(F)(F)F | inactive | –
16 | O=C(O)C(F)(F)C(F)(F)C(F)(F)C(F)(F)F | inactive | –
17 | FC(F)(F)C(F)(F)C(F)(F)C(F)(F)C(F)(F)CCI | inactive | –
18 | C=C(C)C(=O)OCCC(F)(F)C(F)(F)C(F)(F)C(F)(F)C(F)(C(F)(F)F)C(F)(F)F | inactive | –

Row | SMILES | outcome | AC50
19 | FC(F)(F)C(F)(F)C(F)(F)C(F)(F)C(F)(F)C(F)(F)C(F)(F)C(F)(F)F | inactive | –
20 | FC(F)(F)C(F)(F)C(F)(F)C(F)(F)C(F)(F)C(F)(F)CCS | inactive | –
21 | COC(=O)CCC(F)(F)C(F)(F)C(F)(F)C(F)(F)F | inactive | –
22 | C=CC(=O)OCC(F)(F)C(F)(F)C(F)(F)C(F)(F)COC(=O)C=C | inactive | –
23 | O=C(O)C(F)(F)C(F)(F)C(F)(F)C(F)(F)C(F)(F)C(F)(F)C(F)(F)C(F)(F)C(F)(F)C(F)(F)C(F)(F)C(F)(F)C(F)(F)F | inactive | –
24 | O=P(O)(O)OCCC(F)(F)C(F)(F)C(F)(F)C(F)(F)C(F)(F)C(F)(F)F | inactive | –
25 | O=C(O)C(F)(OC(F)(F)C(F)(OC(F)(F)C(F)(F)C(F)(F)F)C(F)(F)F)C(F)(F)F (stereo not given) | inactive | –
26 | O=C(O)C(F)(OC(F)(F)C(F)(OC(F)(F)C(F)(OC(F)(F)C(F)(F)C(F)(F)F)C(F)(F)F)C(F)(F)F)C(F)(F)F (stereo not given) | inactive | –
27 | O=C(O)C(F)(F)C(F)(F)C(F)(F)F | inactive | –
28 | O=C(Cl)C(F)(F)C(F)(F)C(F)(F)C(F)(F)C(F)(F)C(F)(F)C(F)(F)C(F)(F)F | inactive | 23 µM (active)
29 | C=C(C)C(=O)OCC(F)(F)C(F)(F)C(F)(F)F | inactive | –
30 | FC(F)(F)C(F)(F)C(F)(F)C(F)(F)C(F)(F)C(F)(F)C(F)(F)Br | inactive | –
31 | OCCCC(F)(F)C(F)(F)C(F)(F)F | inactive | –
32 | FC(F)(F)C(F)(F)C(F)(F)N(C(F)(F)C(F)(F)C(F)(F)F)C(F)(F)C(F)(F)C(F)(F)F | inactive | –
33 | FC(F)(F)C(F)(F)C(F)(F)CI | inactive | –
34 | Cc1ccc(S(=O)(=O)OCC(F)(F)C(F)(F)C(F)(F)C(F)(F)C(F)(F)C(F)F)cc1 | inactive | –
35 | O=C(O)C(F)(F)C(F)(F)OC(F)(F)F | inactive | –
36 | OCC(F)(F)C(F)(F)C(F)(F)C(F)(F)C(F)(F)C(F)(F)F | inactive | –
